Data reported in PubChem BioAssay AID2073 (Sanford-Burnham Center for Chemical Genomics, 2009).
Screen size: about 290,000 compounds; about 570 (0.2%) were called active. Another 1% or so got no clear call; they are omitted. Rule as the data show it: active = inhibition mostly above about 51% (no sharp cut-off); inconclusive = no clear call, values can overlap the other calls; inactive = mostly below about 53%. The entries come from a sample that favours actives as a whole.

Molecular target: Voltage-dependent N-type calcium channel subunit alpha-1B (Homo sapiens) (UniProt Q00975)
Sequence (Q00975 whole entry, looked up): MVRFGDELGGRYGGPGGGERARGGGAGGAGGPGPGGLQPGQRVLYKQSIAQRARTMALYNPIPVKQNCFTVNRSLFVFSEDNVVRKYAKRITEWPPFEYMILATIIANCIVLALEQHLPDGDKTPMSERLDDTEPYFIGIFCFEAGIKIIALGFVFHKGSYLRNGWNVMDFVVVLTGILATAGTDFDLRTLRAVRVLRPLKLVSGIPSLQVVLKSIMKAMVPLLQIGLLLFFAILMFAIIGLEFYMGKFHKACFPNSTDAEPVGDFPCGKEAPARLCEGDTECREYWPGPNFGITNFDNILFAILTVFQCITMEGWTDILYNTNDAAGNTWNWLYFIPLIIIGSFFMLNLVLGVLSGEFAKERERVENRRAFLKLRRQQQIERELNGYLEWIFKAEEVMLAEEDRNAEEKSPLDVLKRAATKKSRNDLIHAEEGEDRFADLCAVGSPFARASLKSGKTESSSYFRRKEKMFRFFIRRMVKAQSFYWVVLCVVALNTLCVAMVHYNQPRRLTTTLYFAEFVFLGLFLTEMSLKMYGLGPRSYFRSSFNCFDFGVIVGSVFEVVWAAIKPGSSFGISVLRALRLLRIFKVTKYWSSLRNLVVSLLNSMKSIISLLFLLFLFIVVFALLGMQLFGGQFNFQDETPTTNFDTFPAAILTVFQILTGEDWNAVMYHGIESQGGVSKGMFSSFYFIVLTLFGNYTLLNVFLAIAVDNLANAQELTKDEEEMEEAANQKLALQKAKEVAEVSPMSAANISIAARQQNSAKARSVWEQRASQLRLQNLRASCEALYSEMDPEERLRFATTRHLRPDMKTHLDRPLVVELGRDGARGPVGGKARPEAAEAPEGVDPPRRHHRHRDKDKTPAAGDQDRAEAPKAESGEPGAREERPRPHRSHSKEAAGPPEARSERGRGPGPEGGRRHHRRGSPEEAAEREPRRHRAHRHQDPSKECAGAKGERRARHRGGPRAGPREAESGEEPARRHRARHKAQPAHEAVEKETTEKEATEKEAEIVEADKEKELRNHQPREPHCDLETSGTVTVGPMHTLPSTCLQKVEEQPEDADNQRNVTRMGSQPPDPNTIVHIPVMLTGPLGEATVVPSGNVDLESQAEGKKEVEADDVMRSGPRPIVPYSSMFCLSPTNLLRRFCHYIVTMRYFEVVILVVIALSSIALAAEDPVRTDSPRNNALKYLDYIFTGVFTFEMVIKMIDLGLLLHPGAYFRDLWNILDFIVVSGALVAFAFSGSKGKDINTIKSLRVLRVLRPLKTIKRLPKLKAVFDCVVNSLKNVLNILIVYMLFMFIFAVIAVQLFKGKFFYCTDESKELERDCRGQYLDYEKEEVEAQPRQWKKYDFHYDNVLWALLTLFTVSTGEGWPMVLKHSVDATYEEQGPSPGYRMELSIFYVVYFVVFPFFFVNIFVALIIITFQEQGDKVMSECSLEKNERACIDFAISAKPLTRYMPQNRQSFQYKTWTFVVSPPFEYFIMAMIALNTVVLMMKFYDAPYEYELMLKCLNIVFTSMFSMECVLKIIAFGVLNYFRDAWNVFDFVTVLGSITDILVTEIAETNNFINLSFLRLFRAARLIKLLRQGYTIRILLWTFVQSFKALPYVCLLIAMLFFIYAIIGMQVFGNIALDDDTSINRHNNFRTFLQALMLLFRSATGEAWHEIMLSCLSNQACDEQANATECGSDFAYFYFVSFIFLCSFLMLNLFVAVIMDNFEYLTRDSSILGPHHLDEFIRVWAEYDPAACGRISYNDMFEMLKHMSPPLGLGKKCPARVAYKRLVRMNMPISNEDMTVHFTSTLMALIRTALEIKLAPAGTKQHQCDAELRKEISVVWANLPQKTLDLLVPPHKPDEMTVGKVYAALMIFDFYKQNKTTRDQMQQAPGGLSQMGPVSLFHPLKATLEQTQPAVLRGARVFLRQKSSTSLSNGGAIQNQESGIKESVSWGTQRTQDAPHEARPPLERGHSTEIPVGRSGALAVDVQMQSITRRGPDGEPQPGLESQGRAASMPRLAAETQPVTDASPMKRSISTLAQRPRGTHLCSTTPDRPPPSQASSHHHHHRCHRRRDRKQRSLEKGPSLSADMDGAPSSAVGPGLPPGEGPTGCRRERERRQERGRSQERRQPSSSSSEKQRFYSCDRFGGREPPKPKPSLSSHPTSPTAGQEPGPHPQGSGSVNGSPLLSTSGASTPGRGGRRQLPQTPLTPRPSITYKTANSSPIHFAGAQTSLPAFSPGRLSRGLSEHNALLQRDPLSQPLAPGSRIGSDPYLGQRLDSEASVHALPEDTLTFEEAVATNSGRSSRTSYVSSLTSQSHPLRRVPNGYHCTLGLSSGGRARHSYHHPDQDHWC
Assay: inhibitors of Mint1-CaV2.2 protein interaction, biochemical, HTRF (AID 2073)
Settings: at 20 µM, stronger effect = higher value

SMILES	inhibition	inhibition (measured here: average of repeat tests) [%]
CCOc1ccc(Oc2c(C)oc3cc(O)ccc3c2=O)cc1	15.1% (inactive)	
Cc1nc(C)c(C(=O)OCC(=O)N2CCN(c3ccccc3)CC2)s1	-4.9% (inactive)	
N#Cc1c(N)sc2c1CCN(CCc1ccccc1)C2	3.3% (inactive)	
Fc1ccc(C2=Nc3cccc4cccc(c34)N2)cc1	-8.3% (inactive)	
COc1cc(C2CC(=O)N3CN(Cc4ccco4)CSC3=C2C#N)ccc1OCc1ccccc1 (stereo not drawn)	84.8% (active)	
CC1Oc2ccccc2N(CC(=O)N2CCc3ccccc32)C1=O (stereo not drawn)	-10.9% (inactive)	
Cc1ccnc(NS(=O)(=O)c2ccc(NC(=O)C3CCCO3)cc2)n1 (stereo not drawn)	-3% (inactive)	
O=c1cc(O)c2sc(Nc3ccc(Cl)c(F)c3)nc2[nH]1	66.1% (inactive)	31.6
Cc1ccc2c(Cl)cc(Cl)c(OCC(=O)NCc3ccco3)c2n1	56.6% (active)	
CC(C)CNc1nc(Oc2ccc(=O)[nH]n2)nc(N2CCOCC2)n1	-12.9% (inactive)	
Cc1cccc(C(=O)O)c1NC(=O)Cc1cccc2ccccc12	9.3% (inactive)	
CCc1nc(NCCN2CCOCC2)c(C#N)c2c1CCCC2	9.8% (inactive)	
CC(=O)c1sc2nc(CSc3nnnn3-c3ccccc3)[nH]c(=O)c2c1C	80.6% (active)	
Cc1c(CCC(=O)O)c(=O)oc2cc(OCc3cccc(F)c3)ccc12	16.2% (inactive)	
CC(=O)Nc1nc2c(s1)CCc1ccccc1-2	-3.5% (inactive)	
CCN(CC)CCN(C(=O)c1ccc2c(c1)OCCO2)c1nc2ccc(C)cc2s1	-5.5% (inactive)	
CCOC(=O)c1ccc2c(c1)C1C=CCC1C(C(=O)O)N2 (stereo not drawn)	31% (inactive)	
Cn1c(N)c(C(=O)COC(=O)c2cc(-c3ccco3)nc3ccccc23)c(=O)n(Cc2ccccc2)c1=O	58.1% (active)	
COc1ccc(NS(=O)(=O)c2ccc3c(c2)[C@H]2C=CC[C@H]2[C@@H](c2ccc(C(=O)O)cc2)N3)cc1	20.2% (inactive)	
COc1cc(/C=C2\SC(=Nc3ccccc3)N(CCc3c[nH]c4ccccc34)C2=O)ccc1OC(C)C(=O)O (stereo not drawn)	6.2% (inactive)	
Cc1cc([N+](=O)[O-])c2c(c1C)C1C=CCC1C(c1ccccn1)N2 (stereo not drawn)	42.9% (inactive)	
N#C/C(C(N)=O)=c1/ccc2c(c1)N1C3=C(CCCC3)CC3CCCCC31N=2 (stereo not drawn)	-26.9% (inactive)	
CCOC(=O)c1sc(NC(=O)CN2C(=O)NC3(CC(C)CC(C)(C)C3)C2=O)c(C(=O)OCC)c1C (stereo not drawn)	13.6% (inactive)	

SMILES	inhibition	inhibition (measured here: average of repeat tests) [%]
COC(=O)C1C(=O)NC(SC)=C(C#N)C1c1ccccc1F (stereo not drawn)	8% (inactive)	
O=C(CN1C(=O)C2C3C=CC(C4CC34)C2C1=O)Oc1ccccc1 (stereo not drawn)	-1.6% (inactive)	
Cc1ccccc1CN(c1ccc(C(=O)NCc2ccccn2)cc1)S(C)(=O)=O	-3.2% (inactive)	
COCCNC(=O)/C(C#N)=C/c1ccc(OCc2ccccc2)cc1	-5.6% (inactive)	
COc1ccc2c(Cl)c(C(=O)NN)sc2c1	8.1% (inactive)	
COc1cccc(C2CC(=O)N3CN(c4cccc(Cl)c4C)CSC3=C2C#N)c1OC (stereo not drawn)	73.5% (active)	
Cc1ccc(-c2nc(C=Nc3ccccc3)c(O)o2)cc1	-6.2% (inactive)	
CCOC(=O)C1=C(O)c2ccccc2C(=O)/C1=C\c1ccc(C)cc1	49.4% (inactive)	
O=C1N=C(N2CCCC2C(=O)O)S/C1=C\c1ccco1 (stereo not drawn)	95.1% (active)	
Cc1ccc(-c2c(C(=O)Nc3ccccc3C)c(C)[nH]c(=S)c2C#N)o1	33.2% (inactive)	
C=CCN=C(NC#N)SCC(=O)NCc1ccccc1	2.2% (inactive)	
COc1ccc(/C=C(\NC(=O)/C=C/c2ccco2)C(=O)NCCc2nc3ccccc3[nH]2)cc1	52.5% (active)	
O=c1cc(/N=C/c2coc3c(ccc4ccccc43)c2=O)[nH]c(=S)[nH]1	52.9% (active)	
O=C(CNC(=O)c1ccc(Cl)cc1)N/N=C/C=C/c1ccccc1	2.8% (inactive)	
CC(C)n1c(=S)[nH]c2c1c(=O)[nH]c(=O)n2C	-95.1% (inactive)	
CN1CCN(S(=O)(=O)c2cccc(C(=O)Oc3ccccc3Cl)c2)CC1	14.6% (inactive)	
CCn1cc(C(=O)O)c(=O)c2cc(F)c(N3CCN(C(=S)NC(=O)c4ccccc4)CC3)cc21	-5.6% (inactive)	
Clc1ccc2nnnc(-c3ccccc3)c2c1	8.1% (inactive)	
CCCN1Cc2cccc(C(=O)NC(CC(=O)OCC)c3ccc(OC(C)C)cc3)c2C1=O (stereo not drawn)	-3.9% (inactive)	
COc1ccc(OC)c(N=c2ssnc2Cl)c1	27.6% (inactive)	
COc1ccc(-n2c(C)c(C(=O)O)c3cc(OC)c4ccccc4c32)cc1	13.1% (inactive)	
NS(=O)(=O)c1ccc(NC(=O)COC(=O)c2cnccn2)cc1	51.2% (active)	
O=C(CN1C(=O)C2CCCCC2C1=O)N1CCN(c2ncccn2)CC1 (stereo not drawn)	10.4% (inactive)	

SMILES	inhibition	inhibition (measured here: average of repeat tests) [%]
CCOC(=O)c1cnn(-c2nc(-c3ccccc3)nc3c2COC(C)(C)C3)c1N	-0.5% (inactive)	
Cc1ccc(-c2csc(C3=C(O)CN(NC(=O)c4ccc([N+](=O)[O-])cc4)C3=N)n2)cc1	25.8% (inactive)	
CSc1nc(-c2ccco2)cc(-c2ccccc2)c1C#N	15.4% (inactive)	
CC(=O)Nc1ccc2nsnc2c1	9% (inactive)	
COc1cc(/C=C/c2ccc3cccc(O)c3n2)cc(OC)c1OC	24.9% (inactive)	
CCn1c(SCC(=O)N2CCC(C)CC2)nc2c1c(=O)n(C)c(=O)n2C	2.5% (inactive)	
O=C(OCc1nnc(-c2ccc(Cl)cc2)o1)c1ccncc1	7.7% (inactive)	
CCNc1ccc(Br)cc(C(=O)/C=C/c2ccc(Cl)cc2Cl)c1=O	23.6% (inactive)	
Nc1cccc2c(=O)c3ccccc3[nH]c12	41.4% (inactive)	
COc1ccccc1CNC(=O)c1ccc(Br)o1	-2% (inactive)	
Cc1ccc(N=C2NC(=O)S/C2=C\c2ccco2)cc1	29.6% (inactive)	
O=c1c2c(nc3nc(NCc4cccc5ccccc45)[nH]n13)CCC2	4.9% (inactive)	
O=C(O)c1ccc(/C=C/c2nc3sc4c(c3c(=O)[nH]2)CCC4)cc1	40.5% (inactive)	
Cc1ccc(Nc2c(-c3ccccn3)nc3cc(C)ccn23)cc1	50.4% (active)	
COCCn1c(SCC(=O)Nc2ccc(F)cc2)nc2ccccc2c1=O	6.9% (inactive)	
CCc1nnc(NS(=O)(=O)c2ccc(NCc3cc(Br)ccc3O)cc2)s1	-6.2% (inactive)	
CCCCOC(=O)Nc1nnc(CC)s1	3.8% (inactive)	
O=C(/C=C/c1ccc2c(c1)OCO2)Nc1nc(-c2ccccc2)cs1	26% (inactive)	
COc1ccc2[nH]c(=O)c(CN(Cc3ccco3)C(c3nnnn3Cc3ccccc3)C(C)C)cc2c1 (stereo not drawn)	12.1% (inactive)	
CC1CCN(CC(=O)Nc2cccc(Cl)c2)CC1	-2.2% (inactive)	
CCCN1C(=O)c2cccc3c(N4CCCCC4)ccc(c23)C1=O	11.8% (inactive)	
CCc1nnc(NC(=O)C2CC(=O)N(c3ccc4c(c3)OCCO4)C2)s1 (stereo not drawn)	3% (inactive)	
Cc1cc(=O)c2ccc(Cl)cc2[nH]1	0.7% (inactive)	

SMILES	inhibition	inhibition (measured here: average of repeat tests) [%]
CCOC(=O)C1=C(Cc2ccc(C)cc2)C(=O)c2ccccc2C1=O	36% (inactive)	
CN1CCN(c2c(F)cc3c(=O)c(C(=O)O)cn(CCF)c3c2F)CC1	29.5% (inactive)	
COCCSc1nnc(NC(=O)c2ccc3c(c2)OCO3)s1	3.7% (inactive)	
CCC(=O)N1CC2(C)CN(C(=O)CC)CC(C)(C1)C2	-2.6% (inactive)	
Cc1c(CCO)c(=O)n2c([nH]c3ccccc32)c1C#N	-2.7% (inactive)	
CCCCN(C)C(=O)c1c[nH]c2ccc(S(=O)(=O)N3CCOCC3)cc2c1=O	24.6% (inactive)	
CC(/C=N/NC(=O)c1cc(-c2ccncc2)nc2ccccc12)=C\c1ccco1	43.6% (inactive)	
O=C(c1ccco1)N1CCN(Cc2cccc3ccccc23)CC1	3.9% (inactive)	
COc1ccc(NC(=S)Nc2cccc3cnccc23)cc1	77.7% (active)	
O=c1cc(O)c2sc(Nc3cccc(C(F)(F)F)c3)nc2[nH]1	66.6% (active)	
CN(C)C(=O)c1ccc(NC(=O)COc2ccc([N+](=O)[O-])cc2)cc1	5.1% (inactive)	
CCN(CC)C(=O)C(=O)Nc1ccc(OC)c(Cl)c1	1.5% (inactive)	
COc1cc(C(=O)N/N=C/c2sc(N3CCOCC3)nc2-c2ccccc2)cc(OC)c1OC	4.4% (inactive)	
O=C1CCCN1c1cc(Cl)ccc1Cl	-4.5% (inactive)	
Cc1ccc(C(=O)O)cc1-c1ccc(/C=C2\SC(=O)N(CC(=O)Nc3ccccc3)C2=O)o1	24% (inactive)	
O=C(NCCCN1CCOCC1)c1sc2cc(F)ccc2c1Cl	-0.7% (inactive)	
CC(NCC(O)c1ccc([N+](=O)[O-])cc1)C12CC3CC(CC(C3)C1)C2 (stereo not drawn)	0.6% (inactive)	
Cc1ccc(S(=O)(=O)N2c3ccccc3OCC2C(C)(C)C)cc1 (stereo not drawn)	1.7% (inactive)	
CSc1nc(N(CCO)CCO)c2sc3nc(-c4ccco4)c4c(c3c2n1)CCC4	72.4% (active)	
COc1ccc(/C=C/C(=O)N/C(=C\c2ccco2)C(=O)NCCc2nc3ccccc3[nH]2)cc1	4.5% (inactive)	
COc1ccc(-c2cc(-c3ccccc3)nc(=O)[nH]2)cc1	0.5% (inactive)	
CNC(=O)COC(=O)c1cc(-c2ccco2)nc2ccccc12	66.4% (active)	
COc1cccc(/C=C(\CC(=O)O)c2nc3ccccc3s2)c1	-2.6% (inactive)	
